About 79,000 compounds went through this panel and 15% of them were active in at least one assay; those are over-represented in the sample as a whole. The source made the active and inactive calls. No stated cut-off is given here; in the data, active means growth inhibition above about 70%; inactive means the rest.
What was measured:
[1] = NCI Yeast Anticancer Drug Screen. Data for the rad50 strain (AID 155);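 further: 0% = growth of vehicle-only cultures of the same strain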; settings: S. cerevisiae rad50 strain growth inhibition; at 50.0 µM; active compounds read high
Summary of the method: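 Vehicle-treated cultures provide the reference for the growth inhibition reported for compound-exposed, repair-deficient yeast.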

[2] = NCI Yeast Anticancer Drug Screen. Data for the mec2-1 strain (AID 157); settings: S. cerevisiae mec2-1 strain, at 50.0 µM, active compounds read high
Summary of the method: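 Mutant yeast (mec2-1) grown with compound; growth inhibition relative to vehicle control reported.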

[3] = NCI Yeast Anticancer Drug Screen. Data for the sgs1 mgt1 strain (AID 161);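 further: 0% = growth of cultures given vehicle only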; settings: S. cerevisiae sgs1 mgt1 strain, at 50.0 µM, active compounds read high
Summary of the method: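 Percent growth inhibition was derived by comparing compound-exposed mutant yeast with vehicle-exposed cultures. The strain carries alterations in DNA damage repair.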

[4] = NCI Yeast Anticancer Drug Screen. Data for the bub3 strain (AID 167); settings: S. cerevisiae bub3 mutant strain, at 50.0 µM, active compounds read high
Summary of the method: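 Mutant yeast screening strain plus compound; vehicle-treated cultures serve as the 0% inhibition reference.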

[5] = NCI Yeast Anticancer Drug Screen. Data for the mlh1 rad18 strain (AID 175); settings: S. cerevisiae mlh1 rad18 strain growth inhibition; at 50.0 µM; active compounds read high
Summary of the method: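 Genetically defined yeast (DNA repair-deficient) exposed to compounds; growth inhibition determined relative to vehicle.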

[6] = NCI Yeast Anticancer Drug Screen. Data for the cln2 rad14 strain (AID 165);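 further: 0% = growth equal to vehicle treated cultures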; settings: S. cerevisiae cln2 rad14 strain, at 50.0 µM, active compounds read high
Summary of the method: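 Readout is yeast growth inhibition versus vehicle-treated controls, using a strain with cln2 and rad14 alterations exposed to compound.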

Measured: growth inhibition

COc1cccc2c1C(=O)c1c(O)c3c(c(O)c1C2=O)C[C@@](O)(C(=O)CO)C[C@@H]3OC1CC(N2CCOCC2C#N)C(O)C(C)O1 (some centres not stated)
active: [1] 90.1% | [2] 91.2% | [3] 92.4% | [4] 90.5% | [5] 91%

N#CCC(=O)c1ccccc1
inactive: [1] 3.3% | [2] 29.9% | [6] -20.7% | [4] -10.9% | [5] 1.4%

CN1CCC(O)(c2ccc(Br)cc2)C(C(=O)c2ccc(Br)cc2)C1 (configuration not stated)
inactive: [2] 12.3% | [6] -2.65% | [4] 0.35% | [5] 34.8%
active: [1] 96.1%

CNCCc1ccc(O)c(O)c1
inactive: [1] -1.6% | [2] -13.2% | [5] -6.15%

Cc1ccc(-n2c(=S)[nH]c3ccccc3c2=O)cc1F
inactive: [1] -23.9% | [2] -25.9% | [5] -18.1%

COc1ccc(CC[N+](C)(C)C)cc1
inactive: [1] -3.85% | [2] -2.5% | [5] 32.5%

O=C1C(Br)=C(N2CC2)C(=O)C(Br)=C1N1CC1
inactive: [4] 39%
active: [1] 96% | [2] 88% | [5] 97%

CCOC(=O)C1C(c2ccco2)C2(C#N)C(=N)OC1(C)C2(C#N)C#N (configuration not stated)
inactive: [1] 3.45% | [3] -39.5% | [6] -0.9% | [4] -36.8% | [5] -52%

O=c1c2ccccc2[nH]c(=S)n1-c1cccc(Cl)c1
inactive: [1] 44.2% | [2] 16.1% | [5] 27.4%

C[As+](C)(C)c1ccc(Br)c([N+](=O)[O-])c1
inactive: [1] 7.6% | [2] -0.85% | [4] -1.3% | [5] 10.9%

CCOC(=O)c1ccc2nc(-c3ccc(S(=O)(=O)F)cc3)cc(Cl)c2c1
inactive: [1] 12% | [2] -9.95% | [5] 23.5%

O=C1C(Cl)=C(Cl)C1(Cl)Cl
inactive: [1] -3.5% | [2] -20.4% | [5] -2.65%

Clc1cccc(NC2=NCCS2)c1
inactive: [1] -7.35% | [2] -32.6% | [5] -40.8%

CSC(=S)N(C)c1nc(=[N+](C)C)ss1
inactive: [1] -12.8% | [3] -9.8% | [6] -32.4% | [4] -2.25% | [5] 27.3%

C/C=C1\CN2CCC1CC2C(O)c1ccnc2ccc(O)cc12 (configuration not stated)
inactive: [1] -3.6% | [2] -13.7% | [5] 32.2%

O=[N+]([O-])c1cc(Br)c(O)c(Br)c1
inactive: [1] 12.2% | [3] 5.15% | [6] -37.4% | [4] 6.75% | [5] 32.3%

CCOP(=O)(O)OCC
inactive: [1] -16.6% | [3] -20.1% | [6] -0.25% | [4] 0.95%

c1ccc2c(c1)O[As](O[As]1Oc3ccccc3O1)O2
inactive: [1] -4.2% | [2] 4.75% | [5] 10.2%

Brc1ccc(C[N+]23CCN(CC2)CC3)cc1
inactive: [1] -14.2% | [2] -35.1% | [5] -16%

Cc1ccc(-c2cc(Cl)c3cc(S(=O)(=O)F)ccc3n2)cc1
inactive: [1] -4% | [2] -16.6% | [5] -9.1%

CCOP(=O)(CC#N)OCC
inactive: [1] -6.85% | [2] -11.7% | [4] 2.7% | [5] 0%

CN1C2c3ccccc3C3C4c5ccccc5C(C31)C(C2[N+](=O)[O-])N4C (configuration not stated)
inactive: [1] -12.8% | [2] -30.8% | [5] -13.5%

O=[N+]([O-])c1ccc(C[N+]23CCN(CC2)CC3)cc1
inactive: [1] 5.9% | [2] -16.7% | [5] 3.8%

CC(Cc1ccccc1)N(C)CC1C(=O)C2CCC1C2 (configuration not stated)
inactive: [1] 10.5% | [2] -12.6% | [5] 6.25%

CCCOP(=O)(CCl)OCCC
inactive: [1] -7.8% | [2] -5.05% | [5] 8.25%

COc1ccc(-n2c(=S)[nH]c3ccccc3c2=O)cc1
inactive: [1] -10.5% | [2] -9.7% | [5] 4.8%

COc1ccc(S(=O)(=O)F)cc1NC(=O)c1ccc2ccccc2c1O
inactive: [1] 6.4% | [2] 7.75% | [5] 41.6%
